Bioassay records as filed in PubChem BioAssay.
Compounds with a hit are over-represented: about 12% of the library has one in this group of screens.
BAZ2B block – blocks human BAZ2B | Q9UIF8 | AlphaScreen BAZ2B-H3K14Ac peptide displacement | Potency, µM (titrated, usually from 114 µM), for the others: at the highest dose activity change, negative = inhibition, most hits filed as inhibitors | 360,000 tested, 4.4% active; note: % is set by controls: 0 for no effect and ±100 for the full control effect; nearly all actives have a fitted effect of over 60% in size
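Protein-peptide AlphaScreen: BAZ2B 50 nM, b-H3K14Ac 50 nM, 1x PBS pH 7.4 + 0.01% Tween-20. Preincubation 30 min RT; cpd 30 min RT (top 110 uM); beads 20 min RT, light-protected.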
G9a block – inhibitors of human histone lysine methyltransferase G9a; Q96KQ7; 350,000 tested, 8.8% active; G9a H3K9 monomethylation, AlphaScreen, 2 h; Potency, µM (top dose mostly 102 µM), inactives show at the highest dose activity, negative = inhibition, actives largely listed as inhibitors; note: % is set by controls: 0 for no effect and ±100 for the full control effect; nearly all actives have a fitted effect of over 75% in size
Target sequence (Q96KQ7 913-1193 limits assumed): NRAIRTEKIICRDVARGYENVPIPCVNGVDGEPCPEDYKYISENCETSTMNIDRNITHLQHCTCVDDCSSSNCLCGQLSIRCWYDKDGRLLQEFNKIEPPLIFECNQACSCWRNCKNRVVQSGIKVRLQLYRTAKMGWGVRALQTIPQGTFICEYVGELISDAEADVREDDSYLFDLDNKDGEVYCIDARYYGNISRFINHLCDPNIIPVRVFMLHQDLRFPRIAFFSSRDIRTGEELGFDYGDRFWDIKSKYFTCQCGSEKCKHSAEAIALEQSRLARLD
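AlphaScreen detection with an anti-monomethyl H3K9 antibody quantified product after a 2 h room-temperature reaction containing 500 nM biotinylated H3K9 peptide, 20 µM SAM and 20 nM enzyme, which had been preincubated 15 min with compound.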
Sfp PPTase inh – Sfp phosphopantetheinyl transferase inhibition. Q9F4F7. Biochemical Sfp PPTase activity, qHTS. Potency, µM, inactives show largest response in the series, negative = inhibition, most hits filed as inhibitors. 310,000 tested, 3.5% active;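 note: the enzyme is Sfp with the accession as filed and its product quenches rhodamine fluorescence; 0% = enzyme reaction without inhibitor and -100% = no enzyme wells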
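Reaction rates are the 30-min fluorescence difference (ex 525, em 598 nm) in wells containing 15 nM Sfp, 5 uM rhodamine-CoA and 12.5 uM BHQ-2-YbbR at pH 7.6 with 10 mM MgCl2.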
TDP1 inh – inhibitors of human tyrosyl-DNA phosphodiesterase TDP1. Q9NUW8. recombinant TDP1, AlphaScreen DNA substrate cleavage. Potency, µM (top dose mostly 130 µM), without a hit: at the top dose activity change, negative = inhibition, hits mostly inhibitors. 350,000 tested, 0.28% active. AID 485290; note: % is set by controls: 0 for no effect and ±100 for the full control effect; nearly all actives have a fitted effect of over 40% in size
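Recombinant human Tdp1 (E. coli-expressed, 1 nM final) preincubated with compounds 15 min at room temperature, then 5'-biotin/3'-phosphotyrosine-FITC DNA substrate (15 nM final) added for 5 min. AlphaScreen beads (10 ug/ml final) added 10 min; cleavage lowers signal.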
JMJD2A Tudor – blocks the human JMJD2A Tudor domain | O75164 | AlphaScreen JMJD2A-Tudor / H3K4me3 peptide binding | Potency, µM (top dose mostly 114 µM), for inactives: at the highest dose activity change, negative = inhibition, most hits filed as inhibitors | 390,000 tested, 4.4% active; note: % is set by controls: 0 for no effect and ±100 for the full control effect; nearly all actives have a fitted effect of over 50% in size
HP1b binding inh – HP1-beta chromodomain-methylated histone interaction inhibition | AlphaScreen HP1-beta / biotin-H3K9me3 peptide binding | Potency, µM (series often up to 114 µM), inactives show at the top dose activity change, negative = inhibition, most hits filed as inhibitors | P83916 | 390,000 tested, 0.56% active; note: nearly all actives have a fitted effect of over 70% in size
Target sequence (P83916 whole entry, looked up): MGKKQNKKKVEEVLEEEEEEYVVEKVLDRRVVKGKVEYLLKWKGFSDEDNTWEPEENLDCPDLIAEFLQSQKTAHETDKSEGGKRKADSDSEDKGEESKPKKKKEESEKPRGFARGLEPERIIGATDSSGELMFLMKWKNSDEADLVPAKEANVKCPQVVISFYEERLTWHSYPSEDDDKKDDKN
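AlphaScreen: HP1-beta (50 nM) preformed 30 min with biotin-H3(1-18)K9me3 peptide (50 nM) in PBS pH 7.4, 0.01% Tween-20. Compound added for 30 min at RT, then streptavidin donor/nickel chelate acceptor beads (10 ug/mL) for 30 min.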
Starred values were filed as active, the others as inactive; ? = inconclusive; . = no result given; [ ] = another dose, or the depositor's remark. Calls come from the whole dose curve; as a rule, active = well fitted curve in the direction sought with a large enough effect; inconclusive = small, poorly fitted or top-dose-only effect, or another doubt; inactive = no such curve, though single readings can be large; an effect the other way counts as inactive or inconclusive. Potency is the fitted concentration of half-maximal effect.

SMILES	BAZ2B block	G9a block	Sfp PPTase inh	TDP1 inh	JMJD2A Tudor	HP1b binding inh
Cc1cccc(OCC(=O)NC2CCCC2)c1	-11%	6%	-3%	-5%	3%	21%
Cc1cc(C([O-])=C(C(=S)Nc2ccc(F)cc2)[n+]2ccccc2)c(C)n1-c1ccc(F)cc1	.	.	.	.	.	50µM*
CC(C)(C)NC(=O)C(c1ccncc1)N(C(=O)Cn1nnc(-c2ccc(F)cc2)n1)c1ccc(F)cc1 (centres undefined)	-4%	3%[12.7 µM]	-2%	0%	-11%	19%
NC1=NN=C(c2ccc3c(c2)OCCO3)CS1	-21%	?	79µM*	9%	-26%	-5%
Cc1c(NC(=S)NC(=O)c2sc3ccccc3c2Cl)cccc1C(=O)O	50µM*	4.5µM*	-15%	-9%	?	-7%
Cc1cccc(Cn2c(=O)n(CC3CCC(C(=O)N4CCC(C)CC4)CC3)c(=O)c3sccc32)c1 (centres undefined)	-17%	-5%[59 µM]	.	8%	-23%	-2%
CCc1ccc(NC(=O)Cn2c(=O)n(CCCC(=O)NCc3ccccc3OC)c(=O)c3ccccc32)cc1	2%	12%[59 µM]	.	2%	-15%	2%
Cc1ccc(OCc2nnc(SCC(=O)Nc3ccccc3C(C)C)o2)cc1	3%	12%[59 µM]	.	-1%	-7%	17%
CCN1CCc2c(sc(NC(=S)NC(=O)c3ccc(Cl)cc3)c2C(N)=O)C1	-27%	32µM*	16µM*	7%	?	-27%
CC1CCN(CCOCCOc2ccc(Cl)cc2Br)CC1	79µM*	10µM*	56µM*	-3%	4.5µM*	?
O=C(O)/C=C/c1cnc2ccccc2c1	-15%	50µM*	3%	5%	-13%	27%
Cc1c2c(nc3ccccc13)OCC2	24%	79µM*	-24%	4%	-17%	8%
COc1cc(Cl)c(C)cc1NC(=O)c1ccc2c(SCC(=O)O)c3c(nc2c1)CCCC3	?	-10%	-3%	-2%	?	-4%
CN1c2ccccc2C(=O)NC1c1ccc([N+](=O)[O-])s1 (centres undefined)	-4%	.	5%	1%	-19%	12%
Nc1ccc(Oc2cc(N)cc(Oc3ccccc3)c2)cc1	50µM*	?	8%	.	?	?
COc1ccc(N2CCN(c3oc(-c4ccco4)nc3C#N)CC2)cc1	.	25µM*	-5%	8%	32µM*	?
CC(C)(C)c1cc(-c2ccco2)c(C#N)c(SCC#N)n1	-4%	7%[12.7 µM]	36%	2%	31%[11.4 µM]	-6%
CCN(CC)CCNC(=O)c1cc2ccccc2nc1Cl	79µM*	?	-15%	-8%	35µM*	-10%
C=CCn1c(SCC(C)=O)nc2scc(-c3ccc(C)o3)c2c1=O	6%	45µM*	50µM*	.	?	20%
C=C(C)C(=O)OCCOCC	.	.	-9%	7%	.	.
Cc1cccc(NCC(=O)c2c(N)n(C)c(=O)n(C)c2=O)c1C	5%	.	16%	5%	-14%	29%
Cc1ccc(OCC(=O)Nc2ccc(C)c(S(=O)(=O)N3CCCCC3)c2)c([N+](=O)[O-])n1	-37%	?	0%	-2%	-22%	14%
CCC(=O)N1c2ccccc2NC2=C(C(=O)CC(C)(C)C2)C1c1cccnc1 (centres undefined)	-8%	6%	9%	-1%	-7%	30%
COc1ccc(OCc2ccc(-c3nc(C#N)c(NCc4ccc(F)cc4)o3)o2)cc1	?	4µM*	.	5%	?	-12%
CCOC(=O)C1CCN(C2=NC(=O)/C(=C/c3ccccc3OC)S2)CC1	2%	-7%	0%	.	-9%	31%
SMILES	BAZ2B block	G9a block	Sfp PPTase inh	TDP1 inh	JMJD2A Tudor	HP1b binding inh
Cc1ccc(/C=C2\SC(N3CCCCC3)=NC2=O)cc1	2%	15%	-1%	.	?	-18%
CCCc1ccc(OCc2ccc(C(=O)NN)o2)c(OC)c1	-39%	-7%	2%	.	-19%	45%
COc1ccc(CNC(=O)C/C(C)=N/NC(=O)c2ccccc2OC)cc1	-1%	4%	0%	8%	-1%	3%
Cc1ccc(NC(=S)Nc2ccc3cn[nH]c3c2)c(C)c1	-30%	?	2%	1%	-11%	-11%
CC(=O)OCC1OC(c2ccc3c(c2)OCO3)C=CC1OC(C)=O (centres undefined)	.	.	-2%	7%[21 µM]	.	.
CNC(=O)c1[nH]cnc1C(=O)NCC(=O)OCc1ccccc1	-25%	45µM*	8%	.	-33%	37%
Cc1cc(Cl)ccc1NNC(=O)c1c(C)noc1C	-16%	2.8µM*	0%	6%	79µM*	-7%
Cc1c(Br)c(=O)oc2c(Br)c(O)c(O)cc12	?	28µM*	?	5%	45µM*	-11%
O=C(Nc1ccc(Br)cc1)c1cccc(S(=O)(=O)Nc2ccc(Br)cc2)c1	.	.	15%	6%	.	.
COC(=O)Cc1c(C)c2c(OCc3nn[nH]n3)cc(C)cc2oc1=O	-7%	45µM*	8%	-4%	-30%	24%
CCCNC(=O)c1ccc2c(c1)ncn2-c1ccccc1OC	9%	-2%[59 µM]	6%	1%	1%[11.4 µM]	-7%
O=C(CN1CCOCC1)Nc1ccc(Oc2ccc(NC(=O)CN3CCOCC3)cc2)cc1	-3%	11µM*	13%	7%	-4%	24%
Cc1ccccc1C(=O)Nc1ccnn1C1CCN(Cc2ccncc2)CC1	-16%	13%	10%	3%	6%	22%
NC(=O)C1CC2(NC(=O)NC2=O)c2cc(F)ccc2O1 (centres undefined)	.	-2%[12.7 µM]	8%	.	.	.
CC(=O)Nc1ccc(SCC(=O)c2cc(C)n(-c3ccccc3F)c2C)cc1	45µM*	?	?	5%	?	-30%
CCOc1cc(C(=S)N2CCC(O)CC2)ccc1OS(=O)(=O)c1ccc(Br)cc1	?	8.9µM*	?	5%	?	?
C/C(=N\NC(=O)C(=O)Nc1ccc(C)c(Cl)c1)c1ccncc1	11%	26%[59 µM]	17%	.	8%	31%
COC(CNC(=S)Nc1ccc([N+](=O)[O-])cc1)OC	-2%	8%[59 µM]	-12%	0%	-11%	12%
Cc1nc(Nc2ccc(C(=O)O)cc2)nc(Nc2ccc(C(=O)O)cc2)c1[N+](=O)[O-]	-39%	45µM*	14%	.	-27%	45%
O=C(CSc1n[nH]c(-c2cccnc2)n1)Nc1ccc(Br)cc1	2%	8.9µM*	-8%	6%	-34%	13%
